M1 PAM = human CHRM1 positive allosteric modulation. actives 0.088% (n = 360,000). activation, % at 3 µM. CHO-K1 hM1, Fluo-8 calcium fluorescence, ACh EC20; 0% = ACh EC20, 100% = maximal ACh; in the data active means activation above about 19%, passing the limit was not always enough
Target sequence (P11229 whole entry, looked up): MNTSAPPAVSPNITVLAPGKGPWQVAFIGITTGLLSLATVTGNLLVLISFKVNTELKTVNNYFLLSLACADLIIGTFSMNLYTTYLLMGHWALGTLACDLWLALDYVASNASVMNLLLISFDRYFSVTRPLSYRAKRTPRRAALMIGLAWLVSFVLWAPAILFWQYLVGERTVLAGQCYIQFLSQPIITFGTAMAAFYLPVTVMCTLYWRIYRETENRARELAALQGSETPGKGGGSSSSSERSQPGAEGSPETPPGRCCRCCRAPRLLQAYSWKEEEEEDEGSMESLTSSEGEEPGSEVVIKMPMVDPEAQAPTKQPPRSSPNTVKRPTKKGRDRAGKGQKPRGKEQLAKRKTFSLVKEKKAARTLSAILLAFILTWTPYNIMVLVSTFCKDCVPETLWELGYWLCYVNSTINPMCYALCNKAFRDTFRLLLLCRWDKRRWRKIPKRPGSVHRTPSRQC
CHO-K1 Ca antag = counter-screen for M1 antagonists: effect in parental CHO-K1 cells. AID 602250. actives 0.6% (n = 360,000). ATP-induced calcium, Fluo-8 fluorescence. inhibition, % at 3 µM;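 active means inhibition above a per-plate cutoff, the plate's mean sample inhibition plus 3 SD, cut at about 24% in these data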;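 further: 0% = DMSO plus EC80 ATP and 100% = DMSO alone without ATP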
CHO-K1 Ca PAM = counter-screen for M1 PAMs: effect in parental CHO-K1 cells | ATP EC20, Fluo-8 calcium fluorescence; 0% at ATP EC20, 100% at ATP max | activation, % at 3 µM | actives 0.02% (n = 360,000) | AID 602247;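 active means activation above the run cutoff, the mean activation of all test compounds plus 3 SD, cut at about 40% in these data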;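 further: peak over basal fluorescence ratio in a 140 s read after ATP addition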
CHRM1 agonist = agonists of human M1 muscarinic receptor | P11229 | CHO-K1 hM1, Fluo-8 calcium fluorescence, agonist mode; 0% DMSO, 100% acetylcholine EC100 | activation, % at 3 µM | actives 0.33% (n = 360,000) | AID 588814;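 active means activation above the run's mean compound activation plus 3 SD, cut at about 16% in these data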;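 further: peak over basal fluorescence ratio within a 140 s kinetic read after compound addition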
M1 antag = blocks human M1 muscarinic receptor; P11229; CHO-K1 hM1, Fluo-8 calcium fluorescence, ACh EC80 antagonist; inhibition, % at 3 µM; actives 1.3% (n = 360,000); AID 588852;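 active means percent inhibition above its own plate's cutoff, namely the mean of that plate's compound wells plus 3 SD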;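 further: peak over basal fluorescence ratio during 140 s after agonist addition; 0% = ACh EC80 plus DMSO and 100% = DMSO alone without agonist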
M1 ag parental = M1 agonist counterscreen hit in parental CHO-K1 cells; actives 0.48% (n = 360,000); AID 602248; Fluo-8 calcium fluorescence; scaled to maximal ATP response, vehicle zero; activation, % at 3 µM; in the data active means activation above about 15%;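 further: untransfected CHO-K1 host cells lacking M1 receptor as counterscreen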
* = called active by the depositor. In the library only some 2.3% were active in any assay of this set; here they are far more common.

What do the screens show for `CCN(CC)CCC#CC(O)(c1ccccc1)C1CCCCC1` (stereo unspecified)?
M1 PAM: -37; CHO-K1 Ca antag: -20; CHO-K1 Ca PAM: 13; CHRM1 agonist: -14; M1 antag: 99*; M1 ag parental: 3

How did O=c1c([N+](=O)[O-])cc(C(F)(F)F)cn1Cc1c(Cl)cccc1Cl do in these assays?
M1 PAM: 9; CHO-K1 Ca antag: 4; CHO-K1 Ca PAM: 6; CHRM1 agonist: -4; M1 antag: -2; M1 ag parental: 0

What do the screens show for `Cc1ccc(Cc2c(-c3ccccc3)nc3cc(C)c(Br)c(C)n23)cc1`?
M1 PAM: 3; CHO-K1 Ca antag: 2; CHO-K1 Ca PAM: 16; CHRM1 agonist: -7; M1 antag: -4; M1 ag parental: 1

Results for O=c1c(Cc2ccc(F)cc2)c(O)ccn1Cc1cccc(Cl)c1 ?
M1 PAM: 0; CHO-K1 Ca antag: 1; CHO-K1 Ca PAM: 3; CHRM1 agonist: -3; M1 antag: -6; M1 ag parental: 5

What do the screens show for `Cc1ccc(S(=O)(=O)NCCCCCC(=O)Nc2c(C)n(C)n(-c3ccccc3)c2=O)cc1`?
M1 PAM: -4; CHO-K1 Ca antag: 6; CHO-K1 Ca PAM: -20; CHRM1 agonist: -2; M1 antag: 10; M1 ag parental: -1

Results for CCNCCOC(c1ccccc1)c1ccccc1 ?
M1 PAM: -25; CHO-K1 Ca antag: -8; CHO-K1 Ca PAM: 15; CHRM1 agonist: -6; M1 antag: 26*; M1 ag parental: 1

How did Cc1cc(C)cc(NC(=O)c2ccc(CSc3nnc(C)s3)cc2)c1 do in these assays?
M1 PAM: -12; CHO-K1 Ca antag: 16; CHO-K1 Ca PAM: -4; CHRM1 agonist: 0; M1 antag: 36*; M1 ag parental: 4

How did CCOC(=O)c1sc2nc(NC(=O)C3CC3)sc2c1C do in these assays?
M1 PAM: 7; CHO-K1 Ca antag: -7; CHO-K1 Ca PAM: 17; CHRM1 agonist: -1; M1 antag: -8; M1 ag parental: 1

Results for COc1cccc(C(=S)N2CCCC2)c1OC ?
M1 PAM: 5; CHO-K1 Ca antag: -6; CHO-K1 Ca PAM: 20; CHRM1 agonist: -3; M1 antag: -2; M1 ag parental: 1

Results for Cc1ccc(Cn2c(=N)n(CC(=O)c3ccccc3)c3ccccc32)cc1 ?
M1 PAM: 4; CHO-K1 Ca antag: 21; CHO-K1 Ca PAM: -10; CHRM1 agonist: -4; M1 antag: -2; M1 ag parental: -1

Results for CCOc1cc(/C=C2\SC(=S)N(NS(=O)(=O)c3ccccc3)C2=O)ccc1O ?
M1 PAM: -9; CHO-K1 Ca antag: 6; CHO-K1 Ca PAM: -1; CHRM1 agonist: 2; M1 antag: 13; M1 ag parental: 10

Results for FC(F)Oc1ccc(NC(=S)NC2CCSc3ccccc32)cc1 (stereo unspecified) ?
M1 PAM: -24; CHO-K1 Ca antag: 20; CHO-K1 Ca PAM: -4; CHRM1 agonist: 0; M1 antag: 87*; M1 ag parental: 15

How did CCOc1ccc(NS(=O)(=O)c2ccc(C(=O)NCc3ccccn3)cc2)cc1 do in these assays?
M1 PAM: 1; CHO-K1 Ca antag: 1; CHO-K1 Ca PAM: -8; CHRM1 agonist: 28*; M1 antag: 8; M1 ag parental: 21*

What do the screens show for `CCOC(=O)N1CCN(C(=O)c2cc(Cl)c(Cl)cc2C(=O)O)CC1`?
M1 PAM: 5; CHO-K1 Ca antag: -18; CHO-K1 Ca PAM: 22; CHRM1 agonist: 32*; M1 antag: -8; M1 ag parental: 0

What do the screens show for `COc1cccc(NC(=O)COC(=O)c2sccc2C)c1`?
M1 PAM: -6; CHO-K1 Ca antag: -9; CHO-K1 Ca PAM: 12; CHRM1 agonist: -4; M1 antag: 4; M1 ag parental: 0

What do the screens show for `CCC1(c2ccccc2)NC(=O)N(CC(=O)Nc2cccnc2Cl)C1=O` (stereo unspecified)?
M1 PAM: 14; CHO-K1 Ca antag: -2; CHO-K1 Ca PAM: 23; CHRM1 agonist: 4; M1 antag: -11; M1 ag parental: 2
